# Experimental data: PubChem BioAssay (NCI)
# The panel holds about 83,000 compounds, 20% with a hit somewhere; the sample as a whole holds those more often.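 Activity criterion: percent growth below 10, measured after cells in 96-well plates were exposed to a single compound concentration for 48 hours.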 Calls of active or inactive are those of the source.
# System: HL-60(TB) leukemia
# Assay: NCI-60 one-dose screen, 48 h (100 = growth as untreated, 0 = no growth, -100 = all killed)
# Details: 10 µM unless noted
row,SMILES,growth
1,C[C@@H](C[C@H](CCOCc1cccnc1)c1ccccc1)c1cc2ccccc2o1,98% (inactive)
2,N#Cc1c(N)nn(C(=O)c2ccc(NC(=O)c3ccccn3)cc2)c1-c1ccc(Cl)cc1,69.1% (inactive)
3,C=C1C(=O)O[C@H]2[C@H]1CC/C(CNC(=O)Cc1c[nH]c3ccccc13)=C\CC[C@@]1(C)O[C@@H]21,-52.4% (active)
4,C(CCCC1=NCCO1)CCCC1=NCCO1,112% (inactive)
5,CCOc1c(C#N)nnc2c(C#N)c(NC(=O)c3ccccc3)nn12,104% (inactive)
6,Ic1ccc(SSc2ccc(I)cc2)cc1,80.4% (inactive)
7,CC1(C)CC[C@]2(C(=O)O)CC[C@]3(C)C(=CC[C@@H]4[C@@]5(C)Cc6c([nH]c7ccccc67)C(C)(C)[C@@H]5CC[C@]43C)[C@@H]2C1,16.2% (inactive)
8,CCOC(=O)C1=C(C)NC(=O)NC1c1ccc(OCC(=O)N/N=C/c2ccc(Cl)cc2)cc1 (centres undefined),98.3% (inactive)
9,CCCCCCCCCCCC1N=C(N)N=C(N)N1c1cccc(Br)c1 (centres undefined),-53% (active)
10,CN1CCN(c2nc(NCCCNc3ccnc4cc(Cl)ccc34)c3ccccc3n2)CC1,15% (inactive)
11,O=c1[nH]ccc2nc(N3CCC(O)CC3)nc(Nc3cccc(C(F)(F)F)c3)c12,29.6% (inactive)
12,CN(C)CCCNc1nc(-c2cccc(C(Cl)(Cl)Cl)c2)nc(C(Cl)(Cl)Cl)n1,105% (inactive)
13,COc1cc(/C=C/C(=O)c2ccc(Cl)cc2)cc(CN2CCCCC2)c1O,94.2% (inactive)
14,COc1cc(C2CC(=O)Nc3c2cnn3Cc2ccco2)cc2c1OCCO2 (centres undefined),25.6% (inactive)
